From PubChem BioAssay (NCI)
This is part of a sample that, as a whole, favours compounds with a hit. Of some 79,000 tested, about 15% had one in any assay. Calls of active or inactive are those of the source. Cut-off read from the data, not from the text of the source: active = growth inhibition above about 70%; inactive = the rest.

Legend:
[1] = NCI Yeast Anticancer Drug Screen. Data for the rad50 strain (AID 155);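 note: 0% = growth of vehicle-only cultures of the same strain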; details: S. cerevisiae rad50 strain growth inhibition; at 50.0 µM; hits give high values
In short: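 Growth of the mutant yeast was measured after compound exposure and referenced to vehicle-treated cultures.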

[2] = NCI Yeast Anticancer Drug Screen. Data for the mec2-1 strain (AID 157); details: S. cerevisiae mec2-1 strain, at 50.0 µM, hits give high values
In short: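 Test agents were screened against the mec2-1 yeast strain, with defined DNA repair or cell cycle alteration. Growth was scored as inhibition against vehicle-only controls.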

[3] = NCI Yeast Anticancer Drug Screen. Data for the sgs1 mgt1 strain (AID 161);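 note: 0% = growth of cultures given vehicle only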; details: S. cerevisiae sgs1 mgt1 strain, at 50.0 µM, hits give high values
In short: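 Read-out: growth inhibition vs vehicle controls. Cells: mutant yeast strain deficient in DNA damage repair.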

[4] = NCI Yeast Anticancer Drug Screen. Data for the cln2 rad14 strain (AID 165);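 note: 0% = growth equal to vehicle treated cultures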; details: S. cerevisiae cln2 rad14 strain, at 50.0 µM, hits give high values
In short: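 Growth of compound-exposed yeast (cln2 rad14 genotype) measured and expressed as inhibition relative to vehicle.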

[5] = NCI Yeast Anticancer Drug Screen. Data for the bub3 strain (AID 167); details: S. cerevisiae bub3 mutant strain, at 50.0 µM, hits give high values
In short: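 Whole-cell yeast assay. The mutant strain was incubated with compounds, and growth inhibition was determined by comparison with vehicle-treated cells.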

[6] = NCI Yeast Anticancer Drug Screen. Data for the mlh1 rad18 strain (AID 175); details: S. cerevisiae mlh1 rad18 strain growth inhibition; at 50.0 µM; hits give high values
In short: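 In this whole-cell yeast screen, a strain with altered DNA damage repair is challenged with compound, and its growth is measured against matched vehicle-treated controls.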

Measured: growth inhibition

COc1ccc(C(=O)CC(=O)CCC(=O)Nc2ccc(Cl)cc2Cl)cc1
inactive: [1] 26.4% | [2] 19.1% | [3] 20.9% | [4] 19.8% | [5] 8.2% | [6] 7.75%

CCN(CC)CCCNc1c2ccccc2nc2ccccc12
inactive: [1] 13.7% | [2] 22.8% | [3] 9.2% | [4] 51.6% | [5] -8.1% | [6] 7%

Cc1cccc(C)c1Nc1cc(=O)[nH]c(=O)[nH]1
inactive: [1] -2.6% | [2] -2.75% | [3] 3.4% | [4] -33.2% | [5] -11.6% | [6] -12.2%

CCOC(=O)c1c(C)csc1NC(=O)CSCC(=O)OC
inactive: [1] 10.2% | [2] -4% | [3] 30.5% | [4] 19.9% | [5] 41% | [6] 31.6%

CC(=O)c1ccc(C(=O)c2cccnc2)cc1
inactive: [1] -17% | [2] -9.2% | [3] -0.4% | [4] -49.3% | [5] -14.7% | [6] 7.4%

O=c1cc(-c2ccccc2)nc(Sc2ccc([N+](=O)[O-])cc2[N+](=O)[O-])[nH]1
inactive: [1] 1.1% | [2] 0.2% | [3] -11.4% | [4] 2.7% | [5] 2.65% | [6] 8.25%

NC(=O)c1cn(Cc2ccccc2)c(=O)n1Cc1ccccc1
inactive: [1] 9.75% | [2] 18.2% | [3] -3.2% | [4] 9.45% | [5] 23.8% | [6] 11.7%

C[C@@]12CCC(=O)C=C1CC[C@H]1C2CC[C@]2(C)C1CC[C@H]2C(=O)COC(=O)CCC(=O)O (stereo not given in full)
inactive: [1] -1.85% | [2] -7.8% | [3] 21.1% | [4] -22.4% | [5] 2.55% | [6] -33.7%

Cc1ccc2c(c1)c1ccc3c(c1n2C)C(=O)C=CC3=O
active: [3] 74.8% | [6] 74%
inactive: [1] 3.25% | [2] 30.7% | [4] 2.55% | [5] 62.6%

C/C=C/C(=O)Nc1cc(Cl)ccc1C
inactive: [1] -1.25% | [2] -8.1% | [3] -4.95% | [4] -52.1% | [5] 9.4% | [6] 5.55%
